The source made the active and inactive calls.

This note sets out measurements from PubChem BioAssay.

A short description of test [1]: anti-His antibody binders, primary screen, artefact control for SMM control protein annotation, biochemical, small-molecule microarray, 635 nm fluorescence (AID 1128).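 Also: score merges feature fluorescence with signal-to-noise for each printed compound spot.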 As to conditions: anti-His Alexa647 antibody binding, higher = more signal.
Test [2] has as its system Human papillomavirus type 1a E7 protein (residues 1-88). The test is described as follows: HPV1a E7 small-molecule binders, primary screen, biochemical, small-molecule microarray, residues 1-88, 635 nm (AID 1129). As to conditions: small-molecule microarray binding, fluorescence 635 nm; higher = more signal.
Test [3] addresses Focal adhesion kinase 1 (Homo sapiens) (UniProt Q05397). The test is described as follows: small-molecule microarray binders of FAK, primary screen, biochemical, 635/667 nm fluorescence, BSA, DTT (AID 1130).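 Also: composite of spot emission at 667 nm and signal to noise over triplicate slides.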 As to conditions: PTK2 binding, 635 nm fluorescence, higher = more signal.
Test [4] concerns Fibrinogen (Alexa647-labelled). The test is described as follows: fibrinogen binders on compound microarrays, profiling panel, artefact control for SMM control-protein annotation, biochemical, small-molecule microarray, 635/667 nm fluorescence (AID 1131).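 Also: z-score merges 667 nm fluorescence with per-spot signal-to-noise over triplicate slides.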 As to conditions: fibrinogen-A647 binding fluorescence, higher = more signal.
Test [5] has as its target Follistatin (Homo sapiens) (UniProt P19883). The test is described as follows: follistatin binders on small-molecule microarrays, primary screen, biochemical, small-molecule microarray, 635/667 nm fluorescence (AID 1132). As to conditions: FST binding, 635 nm fluorescence, higher = more signal.
The target in test [6] is Fibroblast growth factor 2 (Homo sapiens) (UniProt P09038). Put plainly: FGF2 binders on small-molecule microarrays, primary screen, biochemical, small-molecule microarray, 635/667 nm fluorescence (AID 1133). As to conditions: small-molecule microarray binding, FGF2, fluorescence 635/667; higher = more signal.
Fibroblast growth factor 2 (Homo sapiens), sequence (P09038 whole entry, looked up): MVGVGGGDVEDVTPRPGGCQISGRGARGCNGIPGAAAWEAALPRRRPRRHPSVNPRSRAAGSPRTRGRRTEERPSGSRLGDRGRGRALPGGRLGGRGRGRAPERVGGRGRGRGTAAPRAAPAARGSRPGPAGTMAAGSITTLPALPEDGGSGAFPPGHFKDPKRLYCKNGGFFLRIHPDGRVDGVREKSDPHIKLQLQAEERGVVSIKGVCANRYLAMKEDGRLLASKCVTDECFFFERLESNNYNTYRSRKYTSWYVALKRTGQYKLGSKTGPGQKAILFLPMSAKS
Test [7] in a line: mitochondrial membrane potential change in A549 cells, profiling panel, cell-based, JC-1 fluorescence, basal, 24 h, 100 nL (AID 1138).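 Also: A549 lung adenocarcinoma cells under basal conditions with no added stimulus; test concentration not given here.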 As to conditions: higher = more signal.
Test [8] concerns Lefty1. The test is described as follows: Lefty1 binders on small-molecule microarrays, primary screen, biochemical, small-molecule microarray, 635/667 nm fluorescence (AID 1139). As to conditions: small-molecule microarray binding, fluorescence 635/667; higher = more signal.
For test [9], the system named is wheat germ agglutinin (Triticum aestivum), Alexa647-labelled. Put plainly: wheat germ agglutinin binders on compound microarrays, profiling panel, artefact control for SMM control-protein annotation, biochemical, small-molecule microarray, 635/667 nm fluorescence (AID 1140).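 Also: score merges 667 nm feature emission with signal to noise over triplicate slides.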 As to conditions: WGA-A647 binding, 635 nm fluorescence, higher = more signal.
The target in test [10] is Luciferin 4-monooxygenase (Photinus pyralis) (UniProt P08659). Put plainly: firefly luciferase enzyme inhibitors, primary screen, biochemical, luminescence, purified enzyme, 2006 set (AID 1141).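 Also: cell-free assay with purified firefly luciferase at 100 ng per well in PBS; test concentration not given here.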 As to conditions: SteadyGlo luminescence, 30 min, higher = more signal, called active from +8 up or from −8 down.
Luciferin 4-monooxygenase (Photinus pyralis), sequence (P08659 whole entry, looked up): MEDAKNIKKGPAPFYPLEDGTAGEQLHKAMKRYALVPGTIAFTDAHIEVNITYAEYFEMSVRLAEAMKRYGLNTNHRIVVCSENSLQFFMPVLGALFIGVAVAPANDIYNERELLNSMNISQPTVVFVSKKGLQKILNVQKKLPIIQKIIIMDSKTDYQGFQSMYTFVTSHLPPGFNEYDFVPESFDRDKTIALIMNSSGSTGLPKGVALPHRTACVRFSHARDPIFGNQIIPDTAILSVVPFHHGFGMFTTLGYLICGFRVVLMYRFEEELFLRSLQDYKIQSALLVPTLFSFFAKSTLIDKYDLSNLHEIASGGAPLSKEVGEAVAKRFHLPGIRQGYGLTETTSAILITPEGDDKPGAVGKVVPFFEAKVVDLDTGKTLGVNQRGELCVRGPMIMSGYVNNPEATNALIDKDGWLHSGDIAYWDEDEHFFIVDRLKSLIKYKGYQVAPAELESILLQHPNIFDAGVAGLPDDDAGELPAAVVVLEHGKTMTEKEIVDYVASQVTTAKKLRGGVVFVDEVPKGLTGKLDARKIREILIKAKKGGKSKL

Focal adhesion kinase 1 (Homo sapiens), sequence (Q05397 whole entry, looked up): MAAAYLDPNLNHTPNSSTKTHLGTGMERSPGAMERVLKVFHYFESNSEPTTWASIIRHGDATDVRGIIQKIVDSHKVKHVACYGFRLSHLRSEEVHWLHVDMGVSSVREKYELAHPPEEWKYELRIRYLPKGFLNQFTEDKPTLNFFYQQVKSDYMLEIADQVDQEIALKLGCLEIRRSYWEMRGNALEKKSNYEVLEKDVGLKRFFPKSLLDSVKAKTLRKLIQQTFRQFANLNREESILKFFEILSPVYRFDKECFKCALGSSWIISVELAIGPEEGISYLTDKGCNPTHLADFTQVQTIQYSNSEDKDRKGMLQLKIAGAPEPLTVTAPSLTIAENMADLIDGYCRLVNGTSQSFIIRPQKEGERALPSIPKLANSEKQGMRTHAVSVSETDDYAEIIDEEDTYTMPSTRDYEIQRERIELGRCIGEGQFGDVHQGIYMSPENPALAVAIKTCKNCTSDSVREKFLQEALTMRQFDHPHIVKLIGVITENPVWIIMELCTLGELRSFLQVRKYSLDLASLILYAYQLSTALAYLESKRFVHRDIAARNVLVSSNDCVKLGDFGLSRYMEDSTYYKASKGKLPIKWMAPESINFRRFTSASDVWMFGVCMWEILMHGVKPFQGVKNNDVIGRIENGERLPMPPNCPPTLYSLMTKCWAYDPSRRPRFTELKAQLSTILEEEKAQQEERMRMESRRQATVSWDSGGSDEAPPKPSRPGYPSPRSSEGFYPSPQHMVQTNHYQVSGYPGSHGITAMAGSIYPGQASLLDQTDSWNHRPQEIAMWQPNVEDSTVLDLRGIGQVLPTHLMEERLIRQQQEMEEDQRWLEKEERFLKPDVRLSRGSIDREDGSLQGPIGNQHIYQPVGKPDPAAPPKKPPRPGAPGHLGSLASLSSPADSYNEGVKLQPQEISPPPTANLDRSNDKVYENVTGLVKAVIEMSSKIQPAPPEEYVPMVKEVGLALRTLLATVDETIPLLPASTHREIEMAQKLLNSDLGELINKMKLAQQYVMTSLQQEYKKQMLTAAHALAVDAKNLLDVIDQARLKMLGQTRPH
Follistatin (Homo sapiens), sequence (P19883 whole entry, looked up): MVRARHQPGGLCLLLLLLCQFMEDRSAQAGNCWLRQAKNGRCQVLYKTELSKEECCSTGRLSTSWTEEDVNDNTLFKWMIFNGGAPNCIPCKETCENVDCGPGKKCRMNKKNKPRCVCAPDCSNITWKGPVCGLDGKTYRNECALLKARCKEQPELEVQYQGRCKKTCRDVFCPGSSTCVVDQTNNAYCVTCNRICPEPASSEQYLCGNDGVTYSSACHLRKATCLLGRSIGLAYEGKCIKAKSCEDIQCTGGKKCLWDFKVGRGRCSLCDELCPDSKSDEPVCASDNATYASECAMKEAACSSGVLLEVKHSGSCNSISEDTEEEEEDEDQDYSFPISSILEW

Take `COc1ccc(CCNC(=O)[C@@H]2c3ccccc3C(=O)N(Cc3ccccc3OC)[C@H]2c2ccc(CO)cc2)cc1`: the composite z-score in [1] turned out to be 1.71; in [2], 1.15; in test [3], 0.347; in test [4], 0.406; in test [5], 0.674; in test [6], 1.02. Further, the composite z-score stood at 0.0605 in test [8] and 0.655 in test [9]. Also, the z-score in [7] was 0.84; in test [10] it was 0.256 (inactive).

Regarding `C=C(CCCC)/C(=C/C[C@@H](OC(C)=O)c1ccc(CO)o1)c1cnc2ccccc2c1`, the composite z-score in test [1] worked out at 1.12; in test [2], 1.21; in test [3], 0.119; in test [4] it was 0.948; in test [5], 1.31; in test [6], 1.54. Moreover, the composite z-score in [8] came to 1.51; in [9] it was 1.27. Also, the results for the z-score in test [7] and in test [10] were -0.587 and -3.09 (inactive), respectively.

Regarding `CN(C)CCCC[C@@H]1NC(=O)[C@@H]2C[C@H](C(=O)NCCCCCN)[C@H](c3cccc(OCCO)c3)N2C1=O`, the composite z-score in test [1] is 2.76; in [2] it was 1.05; in test [3] it was -0.155; in test [4], 0.851; in test [5] it was 1.08; in [6] it was 1.25. Further, the composite z-score in [8] amounted to 0.908; in test [9] it was 0.632. Moreover, the z-score in test [7] is 2.13; in test [10], -1.6 (inactive).

Turning to `COc1cc(CO)cc(I)c1O[C@H]1C=C(C(=O)NCCO)C[C@@H]2O[C@H]12`, the composite z-score in test [1] was determined as 0.426; in test [2] it was 1.22; in test [3], 0.572; in [4], 0.4; in test [5], 1.52; in [6] it was 2.13. In addition, the composite z-score in test [8] amounted to 1.37; in test [9], 0.308. For the same compound, the z-score in [7] is -0.976; in [10] it was 0.847 (inactive).

Regarding `CN(C)CCCNC(=O)[C@@H]1c2ccccc2C(=O)N(Cc2ccccc2C(F)(F)F)[C@H]1c1ccc(CO)cc1`, the composite z-score in test [1] is -1.51; in test [2] it was 0.197; in [3] it was -0.142; in [4] it was -0.126; in test [5] it was 0.0865; in [6] it was -0.361. Also, the composite z-score is -0.913 in test [8] and 0.1 in test [9]. The figures for the z-score in test [7] and in test [10] were 2.89 and -1.13 (inactive), respectively.

`O=C1[C@H]2C=C(I)[C@H](C[C@@H]2OCCCCCCO)[C@@]12CO2`: the composite z-score in [1] is -0.624; in test [2] it was -0.334; in test [3], -0.0716; in test [4], -0.312; in [5], 1.12; in test [6] it was 0.888. Also, the composite z-score in test [8] is 1.07; in test [9], -0.291. Besides, the z-score was 0.368 in test [7] and 0.683 (inactive) in test [10].

For the compound `COc1ccc([Si](C)(C)[C@@H]2[C@@H](CC(=O)N(CCO)Cc3ccccc3)O[C@]3(C(=O)N(Cc4ccc(I)cc4)c4ccccc43)[C@H]2C)cc1`, the composite z-score in test [1] worked out at 1.9; in test [2], 0.32; in test [3] it was 0.385; in test [4] it was 0.391; in test [5], 1.49; in [6], 1.66. In addition, the figures for the composite z-score in [8] and in test [9] were 1.53 and -0.0349, respectively. Besides, the z-score in test [7] is -0.472; in test [10], 0.249 (inactive).

For `CC(C)NC(=O)[C@@H]1c2ccccc2C(=O)N(Cc2ccccc2C(F)(F)F)[C@H]1c1ccc(CO)cc1`, the composite z-score in [1] was -0.403; in test [2], -0.358; in test [3] it was -0.156; in test [4], -0.55; in test [5], 0.471; in [6] it was 0.232. In addition, the composite z-score in [8] was -1.5; in test [9], 0.145. The z-score is -0.18 in test [7] and 0.681 (inactive) in test [10].

Turning to `C=C(COC)C(=O)CC[C@@H](OC(C)=O)c1ccccc1OCCO`, the composite z-score in test [1] was 0.456; in test [2] it was 0.318; in test [3] it was -0.517; in test [4], -0.698; in [5], 1.15; in test [6] it was 1.09. For the same compound, the results for the composite z-score in [8] and in test [9] were 0.791 and 0.523, respectively. In addition, the z-score was 0.356 in test [7] and -2.79 (inactive) in test [10].

For `C#CCN1[C@@H](Cc2ccccc2)C(=O)O[C@H](Cc2ccccc2)[C@@H]1/C=C/C1CC1`, the composite z-score in test [1] is 1.3; in [2], 1.01; in test [3], 0.0423; in [4], -0.287; in test [5] it was 1.27; in test [6], 0.43. The figures for the composite z-score in test [8] and in test [9] were 1.1 and 0.884, respectively. The values for the z-score in [7] and in [10] were 4.04 and -0.415 (inactive), respectively.

On to `COc1ccc([Si](C)(C)[C@H]2[C@H](CCO)O[C@@]3(C(=O)N(Cc4cccc(N(C=O)c5ccccc5)c4)c4ccccc43)[C@@H]2C)cc1`, for which the composite z-score was 0.911 in [1]; 1.19 in test [2]; -0.048 in [3]; 0.777 in test [4]; 0.832 in [5]; 0.886 in test [6]. Also, the values for the composite z-score in test [8] and in test [9] were 1.05 and 0.259, respectively. The z-score in test [7] was 0.837; in test [10], 0.281 (inactive).

As to `COc1ccccc1CN1C(=O)c2ccccc2[C@](Cc2ccccc2I)(C(=O)NCC(C)C)[C@@H]1c1ccc(CO)cc1`, the composite z-score in [1] is -0.718; in test [2], 0.654; in test [3] it was -0.299; in [4], 0.378; in test [5], 1.05; in test [6] it was 0.133. Further, the composite z-score in [8] was -0.803; in test [9], 0.0043. Moreover, the values for the z-score in test [7] and in test [10] were 2.54 and -1.22 (inactive), respectively.

Regarding `O=C1N(Cc2ccccc2)c2ccccc2C[C@@]12COC(c1ccc(OCCCO)cc1)=N2`, the composite z-score in [1] turned out to be 1.55; in [2], 1.21; in [3], 0.75; in test [4], 0.785; in test [5], 1.3; in test [6] it was 0.326. Also, the composite z-score in test [8] is -0.319; in [9] it was 0.98. Further, the z-score in test [7] was 0.0331; in [10], -1.92 (inactive).

Turning to `CN(C)CCCCNC(=O)[C@H]1C[C@H]2C(=O)NCC(=O)N2[C@H]1c1ccc(O)cc1`, the composite z-score in test [1] was 0.489; in test [2] it was -0.791; in [3] it was -0.424; in test [4] it was -0.473; in [5] it was 0.481; in test [6], 0.304. Further, the results for the composite z-score in [8] and in test [9] were 0.057 and 1.08, respectively. Further, the z-score in test [7] was -0.124; in [10], 0.836 (inactive).

For `[N-]=[N+]=Nc1ccccc1C[C@@]1(C(=O)NCC(O)CO)N=C(c2ccc(OCCCO)cc2)O[C@@H]1c1ccccc1` (stereo not given in full), the composite z-score in [1] is -0.0048; in [2], 1.2; in test [3], 0.206; in [4], 0.54; in test [5], -0.327; in [6], 0.0559. In addition, the values for the composite z-score in test [8] and in test [9] were -0.867 and 0.436, respectively. For the same compound, the figures for the z-score in test [7] and in test [10] were 1 and -2.44 (inactive), respectively.

As for `[N-]=[N+]=NCc1ccccc1[C@@H]1OC(c2ccc(OCCCO)cc2)=N[C@]1(Cc1ccccc1N=[N+]=[N-])C(=O)NCC(O)CO` (stereo not given in full), the composite z-score in [1] is 2.76; in [2], 1.2; in test [3], 0.955; in test [4] it was 0.911; in test [5] it was 1.05; in test [6], 1.26. Besides, the composite z-score in test [8] was -0.459; in [9] it was 1.22. Besides, the figures for the z-score in test [7] and in test [10] were 0.637 and -2.1 (inactive), respectively.
